Test results from PubChem BioAssay AID434939 (The Scripps Research Institute Molecular Screening Center, 2010).
Hit rate of the full screen: of about 2,300 compounds, about 2,000 (87%) were called active. The set was probably picked from earlier hits. These entries were drawn from the full list. A number with no mark means an inactive call. Cut-off read from the data, not from the text of the source: active = activation above about 11%; inactive = the rest.

The molecules below were run against Nuclear receptor subfamily 1 group I member 2 (Homo sapiens) (UniProt O75469) (assay: human PXR activators, counter-screen for AHR activator project, cell-based, luciferase luminescence (AID 434939;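 note: human hepatoma DPX-2 cells expressing full-length human PXR; 0% = DMSO and 100% = reference agonist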)). Details: cell-based PXR reporter, at 11.6 µM, stronger effect = higher value.
Chain of Nuclear receptor subfamily 1 group I member 2 (Homo sapiens) (O75469 whole entry, looked up): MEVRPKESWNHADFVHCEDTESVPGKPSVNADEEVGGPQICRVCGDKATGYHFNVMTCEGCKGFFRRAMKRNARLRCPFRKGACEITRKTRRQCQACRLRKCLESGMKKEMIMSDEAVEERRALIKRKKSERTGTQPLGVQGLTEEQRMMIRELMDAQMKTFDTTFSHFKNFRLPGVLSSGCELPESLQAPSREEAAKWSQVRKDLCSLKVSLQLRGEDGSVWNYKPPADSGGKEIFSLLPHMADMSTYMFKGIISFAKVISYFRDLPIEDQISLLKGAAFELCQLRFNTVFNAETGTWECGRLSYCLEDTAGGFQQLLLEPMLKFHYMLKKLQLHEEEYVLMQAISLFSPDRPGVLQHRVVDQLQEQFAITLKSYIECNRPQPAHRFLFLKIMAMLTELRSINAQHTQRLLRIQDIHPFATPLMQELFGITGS
With `Cc1nn(Cc2ccc(Cl)cc2)c(Cl)c1/C=N/NC(=O)c1cccnc1` the activation was 39.9% (active).
`O=C(CCCCn1c(=O)[nH]c2ccccc2c1=O)NCc1ccc2c(c1)OCO2` was tested, and the activation was 37.2% (active).
`O=C(CSc1cccc2cccnc12)N/N=C/c1cccnc1` was tested, and the activation was 10.2% (active).
In the case of `COc1ccc2nc(Nc3nc(-c4ccncc4)cs3)sc2c1`, the activation is reported as 38.6% (active).
For `Cc1ccc(Cl)cc1NC(=O)C1CCCN(c2cnccn2)C1` (centres undefined), the activation was 41.2% (active).
In the case of `Cc1cccc(N=Nc2c(O)[nH]c3ccc(F)cc23)c1`, the activation is reported as 16.1% (active).
In the case of `Cc1cccc(Nc2nc(-c3ccccc3)cs2)n1`, the activation is reported as 25.5% (active).
In the case of `COc1ccc(C2NC(=O)c3ccccc3N2)cc1` (centres undefined), the activation is reported as 6.29%.
`CCOC(=O)c1nc(-c2ccc3c(c2)OCO3)[nH]c1C` was tested, and the activation was 34.2% (active).
In the case of `CCC(C)NCC(=O)Nc1ccc([N+](=O)[O-])cc1C(=O)Nc1ccccc1F` (centres undefined), the activation is reported as 40.5% (active).
Work on `O=C(Nc1ccc(OC(F)(F)F)cc1)c1ccc2c(c1)no[n+]2[O-]` yielded an activation of 0.82%.
With `COc1ccc(OC)c(-c2csc(-c3cccs3)n2)c1` the activation was 21.7% (active).
For `C(=N\Nc1ccc2ccccc2n1)/c1ccc2c(c1)OCO2`, the activation was -10.5%.
For `Cc1ccnc(-n2sc3ccccc3c2=O)n1`, the activation was 25.7% (active).
For `CCSc1ccccc1C(=O)Nc1ccc2c(c1)OCO2`, the activation was 143% (active).
With `O=C(CC1Nc2ccccc2NC1=O)Nc1ccccc1` (centres undefined) the activation was 26.3% (active).
`CCn1c(NC(=O)c2nn(C)cc2Br)nc2ccccc21` was tested, and the activation was 22.6% (active).
In the case of `CC(C)n1ncc2c(C(=O)Nc3ccc(CC#N)cc3)cc(C3CC3)nc21`, the activation is reported as 48.4% (active).
For `CC(C(=O)N=Nc1c(O)n(C)c2ccc(Br)cc12)n1cnc2ccccc2c1=O` (centres undefined), the activation was 60% (active).
For `COc1cc2ccccc2cc1C(=O)Nc1ccc(N2CCOCC2)cc1`, the activation was 30.4% (active).
For `O=C(Cn1cncn1)N/N=C/c1c2ccccc2cc2ccccc12`, the activation was 13.7% (active).
For `Cc1c(C(=O)NCC(c2ccco2)N2CCCC2)oc2ccc(Cl)cc12` (centres undefined), the activation was 56.2% (active).
For `O=C(CSc1ccccn1)Nc1nc2c(ccc3ccccc32)s1`, the activation was 21.9% (active).
With `CCCCC(=O)Nc1ccc(C(=O)Nc2cc(C(F)(F)F)ccc2Cl)cc1` the activation was 15.4% (active).
`C=CCOc1c(Br)cc(/C=N\n2nnnc2N)cc1OC` was tested, and the activation was 78.1% (active).
With `C/C(=N/NC(=S)Nc1ccccc1)c1ccc2c(c1)OCO2` the activation was 76.5% (active).
`CSc1ccc(C#N)cc1NC(=O)c1ccc(Cl)cc1` was tested, and the activation was 18.5% (active).
`Cn1c(SCC(=O)c2ccccc2)ncc(C(=O)Nc2ccc(F)cc2)c1=O` was tested, and the activation was 13.1% (active).
With `CCc1nc(Nc2ccc3nccnc3c2)c2oc3ccccc3c2n1` the activation was 45% (active).
